Source: PubChem
ALOX15B inhib: blocks human 15-lipoxygenase 2 activity; purified 15hLO-2, xylenol orange hydroperoxide absorbance; Potency, µM (titrated, usually from 57.1 µM), most hits filed as inhibitors; actives 0.56% (n = 110,000); also: nearly all actives have a fitted effect of over 60% in size
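Enzyme 50 nM, AA 45 uM, 25 mM Hepes pH 7.5 + 0.01% Triton X-100; cpd preinc 15 min RT, rxn 90 min RT; stop/detect with 200 uM XO + 300 uM Fe(II) in 50 mM H2SO4, 30 min; A573/A405.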
Tau filament bind: binds recombinant human tau filaments; recombinant tau filaments, thioflavin S fluorescence, 15 h; filaments grown with octadecylsulfate alongside compound; P10636; actives 2% (n = 71,000); AID 596; Potency, µM (series often up to 57.1 µM);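 also: actives lower thioflavin S fluorescence by blocking filaments or displacing dye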
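ThS-based fibril read: tau 1 uM final, inducer ODS 30 uM final, 37 C for 15 h, ex 450/em 510 nm.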
Caspase-1 inhib: blocks human caspase-1 allosterically or competitively; actives 0.03% (n = 75,000); Caspase-1 enzyme, Ac-WEHD-AFC fluorogenic rate; AID 900; Potency, µM (titrated, usually from 57.5 µM), usual class: inhibitors
Caspase-7 inhib: allosteric or competitive inhibitors of human caspase-7 | P55210 | recombinant caspase-7, Ac-DEVD-AFC fluorescence rate | Potency, µM (highest dose often 57.5 µM), most hits filed as inhibitors | actives 0.02% (n = 75,000) | AID 889; active = well fitted inhibition curve with a large enough effect in the main read-out, with a control signal flat, not every such curve was filed as active; inconclusive = small, poorly fitted or top-dose-only effect, or a change in a side signal
Hsp90 Hop PPI: changes Hsp90-Hop TPR2A binding signal, up or down; Potency, µM (series often up to 57 µM); actives 0.44% (n = 71,000); AlphaScreen TPR2A-His6 binding biotin-Hsp90 C-terminal peptide; AID 595; active = well fitted curve in either direction with a large enough effect; inconclusive = small, poorly fitted or top-dose-only effect, or another doubt
ALOX15 inhib: 15-hLO (ALOX15) enzyme inhibition | P16050 | purified 15hLO-1, xylenol orange hydroperoxide absorbance | Potency, µM (highest dose often 57.1 µM), actives largely listed as inhibitors | actives 1.4% (n = 74,000) | AID 887; also: nearly all actives have a fitted effect of over 55% in size
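Inhibition is scored from a chromogenic endpoint. After 15 min enzyme-compound contact, arachidonic acid (50 uM final) reacts 6 min with 40 nM 15hLO-1 at room temperature, then Fe-XO reagent is added for 30 min and absorbance ratio recorded.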
Of the large screens only hits and unclear results are named; the others gave an inactive call. Hits are enriched below; roughly 2.4% of the tested compounds scored in any of these assays. Unless noted, calls follow the shape of the dose curve; as a rule, active = well fitted curve in the direction sought with a large enough effect; inconclusive = small, poorly fitted or top-dose-only effect, or another doubt; inactive = no such curve, though single readings can be large; an effect the other way counts as inactive or inconclusive.

COC(=O)c1ccc(C2c3c(oc4cc(C)c(C)cc4c3=O)C(=O)N2CCCN(C)C)cc1 (stereo not drawn)	Tau filament bind 10µM (no result: ALOX15B inhib)
Cc1ccc(-c2cc3c(nn2)-c2ccccc2C3=O)cc1	Tau filament bind 1µM (no result: ALOX15B inhib)
CN(C(=S)NC(=O)C1(C)CC1(Cl)Cl)c1ccccc1 (stereo not drawn)	none (no result: Tau filament bind, Caspase-1 inhib, Caspase-7 inhib, Hsp90 Hop PPI, ALOX15 inhib)
CCOC(=O)N1CCN(C(=O)CS(=O)Cc2nc(-c3ccc(C)cc3)oc2C)CC1 (stereo not drawn)	ALOX15 inhib inconclusive
COc1cccc(NC(=O)COC(=O)c2cccnc2)c1	none
CSc1ccc(C2C(C#N)=C(N)Oc3c2ccc(=O)c2c(C)oc(C)c32)cc1 (stereo not drawn)	ALOX15B inhib inconclusive, Hsp90 Hop PPI inconclusive, ALOX15 inhib 16µM
COc1cccc(N=Cc2ccc(O)cc2O)c1	Tau filament bind 31.6µM
CC(C)Nc1oc(-c2cccc3ccccc23)nc1C#N	Caspase-7 inhib inconclusive, ALOX15 inhib 3.98µM (no result: Caspase-1 inhib)
COc1ccc(C2c3c(oc4ccccc4c3=O)C(=O)N2c2ccc(C)cn2)cc1OC (stereo not drawn)	Tau filament bind 6.31µM (no result: ALOX15B inhib)
Cc1ccsc1C1C2=C(CC(C)(C)CC2=O)Nc2ncnn21 (stereo not drawn)	none
C=CCN=C1CC(C)(C)CC(=O)/C1=C(\O)c1ccccc1	none (no result: Tau filament bind, Caspase-1 inhib, Caspase-7 inhib, Hsp90 Hop PPI, ALOX15 inhib)
c1cncc(-c2nn3c(Cn4cnc5ccccc54)nnc3s2)c1	ALOX15 inhib 3.98µM
COCCCn1c(=N)c(C(=O)NCc2ccc3c(c2)OCO3)cc2c(=O)n3cccc(C)c3nc21	Tau filament bind 3.16µM, Caspase-1 inhib inconclusive (no result: ALOX15B inhib)
CCC(Sc1nc(=O)cc(N)n1-c1ccccc1)C(=O)Nc1ccc(Cl)cn1 (stereo not drawn)	none (no result: ALOX15B inhib)
Brc1ccc(C2Nc3cccc4cccc(c34)N2)o1	ALOX15B inhib inconclusive, Tau filament bind 10µM, Hsp90 Hop PPI inconclusive, ALOX15 inhib 10µM
COc1ccc(C2c3c(oc4ccc(C)cc4c3=O)C(=O)N2c2cc(C)ccn2)cc1OC (stereo not drawn)	Tau filament bind inconclusive
CCCC12CN3CC(C)(CN(C1)C31C(=O)Nc3ccc(C)cc31)C2=O (stereo not drawn)	Tau filament bind 20µM
Cc1nc(NC(=O)c2ccccc2)sc1-c1csc(Nc2ccc(F)cc2)n1	none (no result: Tau filament bind, Caspase-1 inhib, Caspase-7 inhib, Hsp90 Hop PPI, ALOX15 inhib)
O=C(OCc1nnc(-c2ccc(Cl)cc2)o1)c1ccc(=O)n(Cc2ccccc2)n1	ALOX15 inhib 20µM
COc1cccc(-c2nnc(SCC(=O)OC(C)C)n2N)c1	none
Cc1ccc(-c2cc(C(=O)N3CCN(c4ccc(F)cc4)CC3)c3ccccc3n2)o1	ALOX15B inhib 12.6µM (no result: Tau filament bind, Caspase-1 inhib, Caspase-7 inhib, Hsp90 Hop PPI, ALOX15 inhib)
CN(C)CCCN1c2ccccc2Sc2ccccc21	Tau filament bind 10µM
CCn1c(NC(=S)Nc2ccccc2)nc2ccccc21	ALOX15B inhib 25µM (no result: Tau filament bind, Caspase-1 inhib, Caspase-7 inhib, Hsp90 Hop PPI, ALOX15 inhib)
COc1cccc(O)c1O	ALOX15B inhib inconclusive, ALOX15 inhib 0.794µM (no result: Tau filament bind, Hsp90 Hop PPI)
COc1ccc(NC(=O)Nc2ccc(N(C)C)cc2)cc1	Tau filament bind 16µM
O=C1c2c(O)cc(O)cc2O[C@@H](c2ccc(O)c(O)c2)[C@H]1O	Hsp90 Hop PPI inconclusive, ALOX15 inhib 13µM
COc1ccc(NC2C=CS(=O)(=O)C2)cc1 (stereo not drawn)	none (no result: Tau filament bind, Caspase-1 inhib, Caspase-7 inhib, Hsp90 Hop PPI, ALOX15 inhib)
CCC(=O)c1ccc2c(c1)N(CCCN(C)C)c1ccccc1S2	Tau filament bind inconclusive
c1ccc2sc(SN3CCOCC3)nc2c1	ALOX15B inhib 20µM, ALOX15 inhib 2µM
CCCOc1ccc(C2c3c(oc4cc(C)c(C)cc4c3=O)C(=O)N2CCCN(C)C)cc1OCC (stereo not drawn)	none (no result: ALOX15B inhib)
O=c1c(-c2ccc(F)c(F)c2)nc2cncnc2n1Cc1ccccc1Cl	Tau filament bind 7.9µM
COc1ccc(-c2coc3cc(O)ccc3c2=O)c(O)c1O	ALOX15 inhib 13µM (no result: Tau filament bind, Hsp90 Hop PPI)
CCOC(=O)c1c(C)[nH]c(C)c1C(=O)CSc1nnc(-c2cc(OC)c(OC)c(OC)c2)o1	none
O=c1c(-c2ccc(F)c(F)c2)nc2cncnc2n1Cc1ccc(F)cc1	Tau filament bind 16µM
Cc1cccn2c(=O)c3cc(C(=O)NCC4CCCO4)n(C)c3nc12 (stereo not drawn)	none (no result: ALOX15B inhib)
Cc1ccc(NC(=O)CSCC(N)=O)cc1C	Tau filament bind 3.16µM, Caspase-1 inhib inconclusive, Caspase-7 inhib inconclusive, Hsp90 Hop PPI inconclusive, ALOX15 inhib 6.31µM
C=C(C)CC1Nc2ccccc2NC1CC(=C)C (stereo not drawn)	ALOX15B inhib 25µM, Caspase-7 inhib inconclusive, Hsp90 Hop PPI inconclusive, ALOX15 inhib 20µM (no result: Caspase-1 inhib)
O=c1c(O)c(-c2ccc(O)c(O)c2)oc2ccccc12	ALOX15B inhib 13µM, Tau filament bind inconclusive, ALOX15 inhib 2µM
CCN(Cc1ccccc1)C(=O)CCCOc1ccccc1	Hsp90 Hop PPI inconclusive, ALOX15 inhib 3.98µM
CCOC(=O)c1cc2c(=O)n3cc(C)ccc3nc2n(Cc2cccnc2)c1=N	Caspase-7 inhib inconclusive (no result: Caspase-1 inhib)
Cc1ccc(-c2nc(=S)c3c(n2Cc2ccco2)CC(C)(C)OC3)cc1	ALOX15B inhib inconclusive (no result: Tau filament bind, Hsp90 Hop PPI)
COc1cc(-c2oc3cc(O)ccc3c(=O)c2O)ccc1O	Caspase-7 inhib inconclusive, ALOX15 inhib 13µM (no result: Tau filament bind, Caspase-1 inhib, Hsp90 Hop PPI)
O=C(CSc1nnnn1-c1ccc(F)cc1)NC1CCCCC1	Hsp90 Hop PPI inconclusive
COc1ccccc1N(CC(=O)Nc1cc(C)on1)S(=O)(=O)c1cccs1	none (no result: ALOX15B inhib)
O=C(OCc1nnc(-c2ccc(Cl)cc2)o1)c1ccncc1	none
O=P(CCNCc1ccco1)(c1ccccc1)c1ccccc1	none
CCOc1ccc(C2c3c(oc4cc(C)c(C)cc4c3=O)C(=O)N2CCCN(C)C)cc1OC (stereo not drawn)	Tau filament bind 25.1µM
CCCn1c(CN2CCN(C(=O)OCC)CC2)nc2c1c(=O)n(C)c(=O)n2C	Hsp90 Hop PPI inconclusive (no result: ALOX15B inhib)
CC(=O)c1ccc(N2CCN(C(=O)c3cc(-c4ccc5c(c4)OCO5)nc4ccccc34)CC2)cc1	none
CCOC(=O)c1c(C)[nH]c(C=Nc2ccccc2)c1O	ALOX15 inhib 5.01µM
C=CCNc1oc(-c2cccc3ccccc23)nc1C#N	Caspase-7 inhib inconclusive, ALOX15 inhib 0.501µM (no result: Caspase-1 inhib)
O=C1CC(c2ccc(O)cc2)Oc2cc(O)cc(O)c21 (stereo not drawn)	none (no result: Tau filament bind, Hsp90 Hop PPI)
Cc1oc(C)c2c(=O)ccc3c(c12)OC(N)=C(C#N)C3c1ccccc1 (stereo not drawn)	Caspase-1 inhib inconclusive, ALOX15 inhib inconclusive
N=c1c(C(=O)NCc2ccco2)cc2c(=O)n3ccccc3nc2n1Cc1ccc(Cl)cc1	Tau filament bind 3.16µM, Caspase-7 inhib inconclusive (no result: Caspase-1 inhib)
O=C1NC(c2ccco2)Nc2ccccc21 (stereo not drawn)	none
COc1ccc(Nc2ccc3c(c2)=NC2(CCCCC2)[N+]=3[O-])cc1	Tau filament bind 15.8µM, Hsp90 Hop PPI inconclusive, ALOX15 inhib inconclusive
COc1cccc(-c2nc(=S)c3c(n2Cc2ccco2)CCCC3)c1	Tau filament bind 15.8µM
CN(C)CC(C)(C)CN1c2ccccc2Sc2ccccc21	none
